Screens: PubChem, The Scripps Research Institute Molecular Screening Center
Shown are actives, neighbours in structure and some others; about 2.8% of the full set was active somewhere.
PAFAH1B2 inh: PAFAH1B2 enzyme inhibitors, primary screen, biochemical, fluorescence polarization, human. Platelet-activating factor acetylhydrolase IB subunit alpha2 (Homo sapiens), P68402. 340,000 compounds, 1.2% hits. inhibition, % at 3.39 µM. recombinant PAFAH1B2, FP-rhodamine activity probe;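 active = inhibition above the mean of all tested compounds plus 3 SD, cut at about 24% in these data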
PME-1 inh: PME-1 inhibitors via competitive probe labeling, primary screen, biochemical, fluorescence polarization, FP-Rh probe, HTS. Protein phosphatase methylesterase 1 (Homo sapiens), Q9Y570. recombinant PME-1. inhibition, % at 5.9 µM. 320,000 compounds, 0.53% hits. AID 2130, 2009;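 active = inhibition above the campaign mean of all compounds plus 3 SD, cut at about 26% in these data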;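 note: competitive labeling of PME-1 active site by serine hydrolase directed probe; inhibitors block probe labeling so polarization falls and inhibition rises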
PAFAH2 FP inh: PAFAH2 enzyme inhibitors, primary screen, biochemical, fluorescence polarization, human; 340,000 compounds, 0.99% hits; inhibition, % at 3.39 µM; recombinant PAFAH2, FP-rhodamine activity probe; Platelet-activating factor acetylhydrolase 2, cytoplasmic (Homo sapiens), Q99487;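 active = inhibition above the mean over all tested compounds plus 3 SD, cut at about 30% in these data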;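 note: inhibitors block probe labeling of enzyme so polarization drops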
PAFAH1B3 inh: PAFAH1B3 enzyme inhibitors, primary screen, biochemical, fluorescence polarization, human. Platelet-activating factor acetylhydrolase IB subunit alpha1 (Homo sapiens), Q15102. recombinant PAFAH1B3, FP-rhodamine probe. inhibition, % at 3.39 µM. 340,000 compounds, 0.28% hits. AID 492972, 2010;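 active = inhibition above the screen-wide average of all tested compounds plus 3 SD, cut at about 25% in these data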
pPAFAH inh: pPAFAH enzyme inhibitors, primary screen, biochemical, fluorescence polarization, human | Platelet-activating factor acetylhydrolase (Homo sapiens), Q13093 | recombinant pPAFAH, FP-rhodamine probe fluorescence polarization | inhibition, % at 3.39 µM | 330,000 compounds, 1.5% hits;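 active = inhibition above the mean inhibition across the screen plus 3 SD, cut at about 25% in these data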;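 note: inhibitors block binding of the rhodamine activity-based probe so polarization drops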
Target sequence (Q13093 whole entry, looked up): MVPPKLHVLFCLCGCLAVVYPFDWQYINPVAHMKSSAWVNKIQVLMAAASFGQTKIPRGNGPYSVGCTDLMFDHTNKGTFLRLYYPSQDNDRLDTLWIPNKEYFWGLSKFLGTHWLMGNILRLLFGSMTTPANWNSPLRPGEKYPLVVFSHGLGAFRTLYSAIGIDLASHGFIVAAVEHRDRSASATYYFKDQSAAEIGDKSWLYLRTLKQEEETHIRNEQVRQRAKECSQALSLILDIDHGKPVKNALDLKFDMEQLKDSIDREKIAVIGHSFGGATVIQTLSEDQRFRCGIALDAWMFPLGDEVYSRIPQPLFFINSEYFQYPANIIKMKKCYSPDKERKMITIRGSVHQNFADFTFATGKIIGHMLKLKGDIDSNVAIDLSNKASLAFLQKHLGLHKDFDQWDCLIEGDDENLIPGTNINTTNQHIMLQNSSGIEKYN
Fam108B counter: mouse Fam108B serine hydrolase inhibitors, primary screen, counter-screen for RBBP9 inhibitor project, biochemical, fluorescence polarization. recombinant Fam108B, FP-Rh probe fluorescence polarization. inhibition, % at 9.51 µM. 300,000 compounds, 0.33% hits;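 active = inhibition above the screen mean inhibition plus 3 SD, computed separately per campaign, cut at about 18% in these data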;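 note: inhibitors lower polarization as less probe binds the enzyme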
PAFAH1B3 confirm: PAFAH1B3 enzyme inhibitors, confirmation, biochemical, fluorescence polarization, human. recombinant PAFAH1B3, FP-Rh activity-based probe. inhibition, % at 3.39 µM. AID 493032, 2011. shares compounds with PAFAH1B3 inh. 390 compounds, 30% hits;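 active = average inhibition over triplicate runs above the hit cutoff set in the earlier primary screen, cut at about 25% in these data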
Each line names hits and unclear results; the compound was inactive in the other large screens (follow-up assays come after a bar, where shown).

CCc1ccc(S(=O)(=O)Nc2cc(SCC(=O)O)c(O)c3ccccc23)cc1	PAFAH1B3 inh 27.8 | PAFAH1B3 confirm inactive
Cc1ccc(NC(=O)NNC(=O)c2cc3ccccc3cc2O)cc1	PAFAH1B3 inh 46 | PAFAH1B3 confirm 76
COc1ccc(C(=O)OCC(=O)c2c(N)n(C)c(=O)n(C)c2=O)c(OC)c1OC	PAFAH1B3 inh 26 (no result: PME-1 inh, Fam108B counter) | PAFAH1B3 confirm inactive
O=C(N/N=C/c1cc(Cl)cc([N+](=O)[O-])c1O)c1cccc(S(=O)(=O)N2CCOCC2)c1	none (no result: PME-1 inh, pPAFAH inh, Fam108B counter)
COc1ccccc1NC(=O)NNC(=O)c1cc2ccccc2cc1O	PAFAH1B3 inh 32 | PAFAH1B3 confirm 45
Cc1cc(C)cc(CC2CC(=O)N(c3cc(C)ccc3C)C2=O)c1 (configuration not stated)	none (no result: PME-1 inh, pPAFAH inh, Fam108B counter)
NC(=O)c1ccc(C(F)(F)F)cn1	none
CCOC(=O)c1cc(-c2ccc(OC)cc2)n(CCC(=O)NC2CCN(Cc3ccccc3)CC2)c1C	none
Cc1c(N=C2C=CC(=O)c3ccccc32)c(=O)n(-c2ccccc2)n1C	PAFAH1B3 inh 47 (no result: PME-1 inh, pPAFAH inh, Fam108B counter) | PAFAH1B3 confirm 37
CC(=O)c1sc(C(C)(C)C)cc1NC(=O)/C=C/C(=O)O	PAFAH1B3 inh 43.6 | PAFAH1B3 confirm 35.1
Cc1[nH]c2ccccc2c1/C=N/Nc1nc(N2CCCCC2)nc(N2CCCCC2)n1	PAFAH1B3 inh 25.6 | PAFAH1B3 confirm inactive
O=C(O)c1ccc(NC2=C(n3nnc4ccccc43)C(=O)c3ccccc3C2=O)cc1	PAFAH1B3 inh 29 | PAFAH1B3 confirm 26
COc1ccc(CCC(=O)OCC(=O)c2ccc(C)cc2)cc1	none
CCc1cc[n+](C2=C([O-])c3ccccc3C(=O)/C2=N\S(=O)(=O)c2cccs2)cc1	PAFAH1B3 inh 41 | PAFAH1B3 confirm 31
O=C(Nc1ccc(Cl)cc1)Nc1ccc(N2CCOCC2)cc1	none
CN(C)c1cccc(C(=O)NNC(=O)CN2C(=O)C3CC=CCC3C2=O)c1 (configuration not stated)	none (no result: PME-1 inh, Fam108B counter)
CN(CC(=O)Nc1ccc(F)cc1)C(=O)Cn1nnc(-c2ccccc2)n1	none
[O-][n+]1c2c(c3c4non(O)c4ccc31)CCCC2	PAFAH1B3 inh 27.7 | PAFAH1B3 confirm inactive
O=C(O)c1cccc(NN=C2c3ccccc3-c3ccccc32)c1	PAFAH1B3 inh 42 (no result: PME-1 inh, pPAFAH inh, Fam108B counter) | PAFAH1B3 confirm 31
O=C(N1CCCCC1)C12CC3CC(C1)CC(C(=O)N1CCCCC1)(C3)C2	PAFAH1B3 inh 39 | PAFAH1B3 confirm inactive
CCOC(=O)C1CCN(c2nc(N)c3c(N)nc(SCC(=O)O)cc3c2C#N)CC1	PAFAH1B3 inh 36.9 (no result: PME-1 inh, pPAFAH inh, Fam108B counter) | PAFAH1B3 confirm inactive
COc1ccc(CN(C)Cc2c(O)ccc3cc(Br)ccc23)cc1OC	none
